The entries come from a sample that favours hits as a whole.
Gal4-VP16 FLuc = inhibits Gal4-VP16 luciferase reporter, ROR gamma counter-screen. Drosophila S2 Gal4-VP16 UAS-luciferase, luminescence, 20 h. Potency, µM (doses to about 53.6 µM), for the others: at the top dose activity, negative = inhibition, most hits filed as inhibitors. 310,000 compounds, 3.5% hits. AID 2546;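 note: Gal4-VP16 expression switched on by copper sulfate through the metallothionein promoter; potency is the fitted concentration of half-maximal effect; % is set by controls: 0 for no effect and ±100 for the full control effect; nearly all actives have a fitted effect of over 50% in size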
Integrin act MD = activators of alpha7 integrin expression for muscular dystrophy; Potency, µM (top dose mostly 38.3 µM), without a hit: at the top dose activation, usual class: activators; alpha7betagal myoblasts, beta-gal FDG fluorescence, 48 h; AID 624291; 350,000 compounds, 0.064% hits;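 note: potency is the fitted concentration of half-maximal effect; 100% = response of the positive control SU9516; nearly all actives have a fitted effect of over 60% in size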
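Alpha7betagal+/- myoblasts (passage 13) were plated 16-24 hr, then exposed to compounds (1:260 dilution of DMSO stock) for 48 hours at 37C. After MPER lysis, β-galactosidase reporter activity was read as FDG fluorescence (ex 480/em 540) after 30 minutes.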
ERG-DNA inh = ERG Ets/DNA interaction inhibition. 370,000 compounds, 0.028% hits. fluorescence polarization, His-ERG Ets domain / labelled DNA. Potency, µM (top dose mostly 76.9 µM), for the others: top-dose FP activity, negative = inhibition, usual class: inhibitors. AID 624246. P11308; active = well fitted inhibition curve with a large enough effect in the polarisation, with a control signal flat; inconclusive = small, poorly fitted or top-dose-only effect, or effect the other way, or a change in a side signal; inactive = no such curve, though single readings can be large or run the other way; the % refers to the polarisation;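 note: polarization taken with two DNA probes labelled with fluorescein and Texas red; potency is the fitted concentration of half-maximal effect; % of control where 0% means no effect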
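His-tagged ERG Ets domain (1 uM in the protein solution; 300mM KCl, 50mM Tris-HCl, 1mM EDTA, 1mM DTT, pH 7.5) received compound, then a probe mix of 5 nM fluorescein-DNA and 100nM Texas-615-DNA. Fluorescence polarization was read for both dyes.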
RORgamma inh = ROR gamma (mouse) transcription inhibition. P51450. Drosophila S2 Gal4-RORgamma UAS-luciferase reporter, 20 h. Potency, µM (top dose mostly 53.6 µM), inactives show at the highest dose activity change, negative = inhibition, usual class: inhibitors. 310,000 compounds, 5.4% hits; note: potency is the fitted concentration of half-maximal effect; % is set by controls: 0 for no effect and ±100 for the full control effect; nearly all actives have a fitted effect of over 60% in size
Target sequence (P51450 whole entry, looked up, the tested form may be a part): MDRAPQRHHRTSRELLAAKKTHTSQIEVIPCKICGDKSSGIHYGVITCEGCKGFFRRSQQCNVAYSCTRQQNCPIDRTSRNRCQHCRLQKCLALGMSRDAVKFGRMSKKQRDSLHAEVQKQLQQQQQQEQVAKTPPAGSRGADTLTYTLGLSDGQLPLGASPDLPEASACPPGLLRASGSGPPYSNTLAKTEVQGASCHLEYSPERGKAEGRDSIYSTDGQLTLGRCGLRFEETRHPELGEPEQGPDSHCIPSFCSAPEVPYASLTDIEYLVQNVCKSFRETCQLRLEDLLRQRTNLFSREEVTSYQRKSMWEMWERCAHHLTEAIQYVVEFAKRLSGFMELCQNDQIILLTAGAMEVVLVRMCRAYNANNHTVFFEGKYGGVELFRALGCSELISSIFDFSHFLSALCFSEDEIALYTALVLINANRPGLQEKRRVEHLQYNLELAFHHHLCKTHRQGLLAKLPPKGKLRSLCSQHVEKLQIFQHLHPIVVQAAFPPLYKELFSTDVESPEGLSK
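ROR gamma transcriptional activity was tracked as Gal4-UAS luciferase output in stably transfected Drosophila Schneider cells, with compound added 1 hr before 700 uM copper sulfate induction and a 20 hr ambient-temperature incubation.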
Giardia killer = kills Giardia lamblia. activity change, % at 7.66 µM, hits read low. 340,000 compounds, 0.15% hits. Giardia lamblia trophozoite viability; in the data active = activity change below about -80%; inconclusive = between about -30% and that limit;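 note: parasites exposed to compound for two days anaerobically before the ATP read; % is set by controls: 0 for no effect and ±100 for the full control effect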
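Compounds were tested on trophozoites seeded at 100 cells/well and held 48 hrs at 37 deg C anaerobically. An ATP-based luminescent kit measured the remaining live cells.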
Active calls of the source: *; [ ] = remark or other dose. Unless noted, calls come from the whole dose curve; as a rule, active = well fitted curve in the direction sought with a large enough effect; inconclusive = small, poorly fitted or top-dose-only effect, or another doubt; inactive = no such curve, though single readings can be large; an effect the other way counts as inactive or inconclusive.

How did C[C@H]1O[C@@H](OC2CC[C@]3(C=O)[C@H]4CC[C@]5(C)[C@@H](C6=CC(=O)OC6)CC[C@]5(O)[C@@H]4CC[C@]3(O)C2)CC2OC(C)(C)OC21 (some centres not stated) do in these assays?
Gal4-VP16 FLuc: -1%; Integrin act MD: -13%; ERG-DNA inh: -6%; RORgamma inh: 16µM*; Giardia killer: 12

How did O=C(/C=C/c1ccccc1)C1C(=O)c2ccccc2C1=O do in these assays?
Gal4-VP16 FLuc: 8.9µM*; Integrin act MD: -36%; ERG-DNA inh: 4%; RORgamma inh: inconclusive; Giardia killer: inconclusive

What do the screens show for `COC(=O)C1=CO[C@@H](C)[C@@H]2CN3CC[C@]4(C(=O)Nc5c4ccc(OC)c5OC)[C@H]3C[C@H]12`?
Gal4-VP16 FLuc: -4%; RORgamma inh: 4%

What do the screens show for `CC(C)Oc1cc(-n2c(=S)[nH]c3ccccc3c2=O)c(Cl)cc1Cl`?
Gal4-VP16 FLuc: 5µM*; Integrin act MD: 3%; ERG-DNA inh: -1%; RORgamma inh: 2.8µM*; Giardia killer: -8

How did O=C(c1ccc(C(F)(F)F)cc1)C1CCCN(C2CCSCC2)C1 (configuration not stated) do in these assays?
Gal4-VP16 FLuc: -4%; Integrin act MD: 11%; ERG-DNA inh: 2%; RORgamma inh: -1%; Giardia killer: -2

What do the screens show for `Cc1cc2ccccc2n1CCNC(=O)Cc1ccccc1`?
Gal4-VP16 FLuc: -5%; Integrin act MD: 15%; ERG-DNA inh: 35µM*; RORgamma inh: 12%; Giardia killer: 2

Results for S=C1CN=C(c2ccccc2Cl)c2cc(Cl)ccc2N1 ?
Gal4-VP16 FLuc: 7.1µM*; Integrin act MD: -20%; ERG-DNA inh: 1%; RORgamma inh: 7.9µM*; Giardia killer: 11

How did Cc1c(O)c(O)cc2c1CC=C1[C@]3(C)CC[C@]4(C)CC[C@@](C)(C(=O)O)CC4[C@]3(C)CC[C@]12C (some centres not stated) do in these assays?
Gal4-VP16 FLuc: 13µM*; RORgamma inh: inconclusive

Results for CC/C(=C\C=C\[C@@H]1C=C[C@@H]2CCC[C@H]2[C@@H]1C(=O)c1ccc[nH]1)[C@@H]1O[C@@H]([C@@H](C)C(=O)O)CC[C@@H]1C ?
Gal4-VP16 FLuc: 10µM*; Integrin act MD: -72%; ERG-DNA inh: -4%; RORgamma inh: inconclusive; Giardia killer: -4

Results for CCCCNS(=O)(=O)c1ccc(OCC(=O)N2CCN(Cc3ccc4c(c3)OCO4)CC2)cc1 ?
Gal4-VP16 FLuc: 5.6µM*; Integrin act MD: 2%; ERG-DNA inh: -5%; RORgamma inh: -8%; Giardia killer: 34

Results for CCCCn1c(=O)c(C(=O)Nc2ccccc2N)c(O)c2ccccc21 ?
Gal4-VP16 FLuc: 7.1µM*; Integrin act MD: -21%; ERG-DNA inh: 4%; RORgamma inh: 5.6µM*; Giardia killer: 24

What do the screens show for `CCCC[N+](=O)[O-]`?
Gal4-VP16 FLuc: -12%; RORgamma inh: -18%

What do the screens show for `O=C(CSC1c2ccccc2-c2ccccc21)N/N=C/c1ccc(C(=O)O)cc1`?
Gal4-VP16 FLuc: -2%; Integrin act MD: -21%; ERG-DNA inh: -1%; RORgamma inh: -35%; Giardia killer: 4

Results for Oc1cc[c]([Hg][Cl])cc1 ?
Gal4-VP16 FLuc: 2.8µM*; RORgamma inh: 2.5µM*

Results for C=C(C)[C@@H]1CC[C@]2(C(=O)O)CC[C@]3(C)C(CCC4[C@@]5(C)CC[C@H](O)C(C)(C)C5CC[C@]43C)C12 (some centres not stated) ?
Gal4-VP16 FLuc: -6%; Integrin act MD: -23%; ERG-DNA inh: 0%; RORgamma inh: 3.2µM*; Giardia killer: 2

What do the screens show for `COc1ccc(OC)c(N2C(=O)NC(=O)/C(=C\c3ccc([N+](=O)[O-])s3)C2=O)c1`?
Gal4-VP16 FLuc: inconclusive; Integrin act MD: -2%; ERG-DNA inh: 56%; RORgamma inh: 6.3µM*; Giardia killer: 11

Results for Cc1ccc(C2=[N+]([O-])C3(CCCCC3=O)N(O)C2(C)C)cc1 (configuration not stated) ?
Gal4-VP16 FLuc: 4µM*; Integrin act MD: 11%; ERG-DNA inh: -10%; RORgamma inh: 0.89µM*; Giardia killer: 10

Results for [O]=[Cd] ?
Gal4-VP16 FLuc: -1%; RORgamma inh: 1%

What do the screens show for `CCCOc1ccc2[nH]cc(C3=CCNCC3)c2n1`?
Gal4-VP16 FLuc: -3%; RORgamma inh: -4%

What do the screens show for `N#CC(C(=O)C12CC3CC(CC(C3)C1)C2)c1nc2ccccc2[nH]1` (configuration not stated)?
Gal4-VP16 FLuc: 10µM*; Integrin act MD: -20%; ERG-DNA inh: -1%; RORgamma inh: 4µM*; Giardia killer: 11

Results for S=C(Nc1ccccc1)Nc1cccc(Br)c1 ?
Gal4-VP16 FLuc: 8%[10 µM]; Integrin act MD: 5%; ERG-DNA inh: 2%; RORgamma inh: 11µM*; Giardia killer: 25

What do the screens show for `CCCCCn1c(=O)c(C(=O)NCc2ccncc2)c(O)c2ccccc21`?
Gal4-VP16 FLuc: 4.5µM*; Integrin act MD: -38%; ERG-DNA inh: -12%; RORgamma inh: 3.5µM*; Giardia killer: -2

Results for CC(=O)OO ?
Gal4-VP16 FLuc: 2%; RORgamma inh: 0%[10 µM]

What do the screens show for `COC(=O)C1(O)CC2OC1(C)n1c3ccccc3c3c4c(c5c6ccccc6n2c5c31)C(=O)NC4` (configuration not stated)?
Gal4-VP16 FLuc: inconclusive; RORgamma inh: -20%[10 µM]

Results for Cc1ccc2scc(N3CCN(C)CC3)c(=O)c2c1 ?
ERG-DNA inh: 1%; Giardia killer: -3

What do the screens show for `CC(C)(C)P(=O)(NCc1ccccc1)c1ccccc1` (configuration not stated)?
Gal4-VP16 FLuc: -4%; Integrin act MD: 13%; ERG-DNA inh: 7%; RORgamma inh: -10%; Giardia killer: -2

Results for Oc1ccc(Cl)c(Cl)c1 ?
Gal4-VP16 FLuc: -5%; ERG-DNA inh: 12%; RORgamma inh: 33%; Giardia killer: 14

What do the screens show for `O=C(Cc1ccccc1)Oc1ccc(N2C(=O)C3CCCCC3C2=O)cc1` (configuration not stated)?
Gal4-VP16 FLuc: 4%; Integrin act MD: -5%; ERG-DNA inh: 2%; RORgamma inh: inconclusive; Giardia killer: -4

Results for C/C=C(\C)C(=O)N[C@@H](c1ccccc1)[C@@H](O)C(=O)O[C@H]1C[C@@]2(O)[C@@H](OC(=O)c3ccccc3)C3[C@](C)(C(=O)[C@H](OC(C)=O)C(=C1C)C2(C)C)[C@H](O)C[C@H]1OC[C@@]31OC(C)=O (some centres not stated) ?
Gal4-VP16 FLuc: 35µM*; Integrin act MD: -23%; ERG-DNA inh: 4%; RORgamma inh: inconclusive; Giardia killer: inconclusive
